The list is not random: actives were taken first. Their share in the collection is about 3.5%.
Tau fluor cs: counter-screen for tau fibril formation inhibitors | tau K18 P301L Alexa594 fluorescence, heparin fibrillization | AID 1463 | Potency, µM (titrated, usually from 57.7 µM), for inactives: at the top dose activity change, negative = decrease | hit rate 0.93% among 280,000; also: nearly all actives have a fitted effect of over 55% in size
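Human K18 P301L tau (15 uM unlabeled plus 0.24 uM Alexa 594-labeled, final) in 100 mM sodium acetate pH 7 was mixed with compound and 20 uM heparin and incubated 6 hr at 37 C.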
Tau ThT inhib: tau fibrillization inhibition (ThT binding); P10636; recombinant tau K18 P301L (four-repeat tau fragment), heparin-induced fibrillization, ThT fluorescence; Potency, µM (top dose mostly 57.4 µM), inactives show at the highest dose activity, negative = inhibition, hits mostly inhibitors; hit rate 2.1% among 270,000; also: nearly all actives have a fitted effect of over 55% in size
Target sequence (P10636 561-689 P618L limits assumed): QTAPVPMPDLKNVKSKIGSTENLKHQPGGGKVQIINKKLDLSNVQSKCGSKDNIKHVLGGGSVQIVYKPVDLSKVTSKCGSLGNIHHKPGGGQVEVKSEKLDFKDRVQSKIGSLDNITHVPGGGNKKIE
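Tau K18 P301L fragment (15 uM unlabeled plus 0.24 uM Alexa 594-labeled) in 100 mM sodium acetate pH 7 with compound, fibrillization induced by 20 uM heparin for 6 hr at 37 C. Thioflavin T (30 uM) added, fluorescence read after 1 hr (ex 450, em 510 nm).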
JMJD2E inh: JMJD2E (human) inhibition. JMJD2E catalytic domain, FDH-coupled NADH fluorescence (FDH is formaldehyde dehydrogenase). B2RXH2. hit rate 1.6% among 230,000. Potency, µM (highest dose often 57.1 µM), without a hit: top-dose activity change, negative = inhibition, usual class: inhibitors. AID 2147; active = well fitted inhibition curve with a large enough effect, not every such curve was filed as active; inconclusive = small, poorly fitted or top-dose-only effect, or another doubt; inactive = no such curve, though single readings can be large or run the other way;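 also: 0% = wells with enzyme and -100% = buffer wells without enzyme; nearly all actives have a fitted effect of over 50% in size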
TexasRed fluor: alters Texas Red total fluorescence, flagging assay interference; TRb/SRC2 Texas Red total fluorescence interference; Potency, µM (highest dose often 106 µM), for the others: top-dose fluorescence change, negative = quenching; hit rate 0.29% among 280,000; AID 1479; active = well fitted curve in either direction with a large enough effect; inconclusive = small, poorly fitted or top-dose-only effect
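Human TRβ ligand-binding domain (0.6 uM) and Texas Red SRC2 peptide (20 nM) in Tris buffer with 1 uM T3 and 5% DMSO were incubated with pinned compound for 5 hr at ambient temperature. Total fluorescence was computed as S + 2P (555/632 nm).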
Tau FP inhib: inhibitors of human tau fibril formation; AID 1468; hit rate 0.39% among 280,000; Potency, µM (doses to about 57.7 µM), without a hit: top-dose activity, negative = inhibition, usual class: inhibitors; P10636; K18 P301L tau heparin fibrillization, Alexa594 FP, 6 h; also: nearly all actives have a fitted effect of over 55% in size
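Human tau K18 […] P301L fragment, 15 uM unlabeled plus 0.24 uM Alexa 594-labeled tau (final), with compound and 20 uM heparin in 100 mM sodium acetate pH 7; 6 hr at 37 C, then Alexa 594 FP read.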
TRb-SRC2 inh: disrupts binding of human TR beta to SRC2 | P10828 | TRbeta-SRC2 peptide binding, fluorescence polarization; receptor liganded with 1 µM T3 | Potency, µM (top dose mostly 106 µM), for the others: at the highest dose activity change, negative = inhibition, most hits filed as inhibitors | hit rate 0.065% among 280,000 | AID 1469;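 also: plate controls were bound peptide for no effect and peptide without receptor for full effect; nearly all actives have a fitted effect of over 50% in size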
Target sequence (P10828 whole entry, looked up): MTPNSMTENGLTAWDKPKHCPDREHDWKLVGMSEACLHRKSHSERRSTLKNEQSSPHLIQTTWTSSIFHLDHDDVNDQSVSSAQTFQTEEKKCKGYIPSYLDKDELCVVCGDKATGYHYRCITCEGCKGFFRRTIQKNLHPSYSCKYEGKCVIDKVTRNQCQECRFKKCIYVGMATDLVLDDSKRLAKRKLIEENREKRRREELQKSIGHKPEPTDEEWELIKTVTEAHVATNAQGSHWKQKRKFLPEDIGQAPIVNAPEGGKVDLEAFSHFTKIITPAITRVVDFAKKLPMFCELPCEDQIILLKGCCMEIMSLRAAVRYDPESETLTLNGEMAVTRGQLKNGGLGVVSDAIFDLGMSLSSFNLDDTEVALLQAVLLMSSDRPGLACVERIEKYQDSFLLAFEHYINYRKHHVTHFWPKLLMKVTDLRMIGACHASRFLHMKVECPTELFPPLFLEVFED
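A fluorescence polarization screen tested compounds at multiple concentrations against complex formation between 0.6 uM TRb ligand-binding domain and 20 nM Texas Red SRC2 peptide, with 1 uM T3 present; readout after 5 hr.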
The depositor's hits bear a star; ? = inconclusive; / = not tested or not shown; ! = a repeat was not active; [ ] = another dose, or the depositor's remark. Unless noted, calls follow the shape of the dose curve; as a rule, active = well fitted curve in the direction sought with a large enough effect; inconclusive = small, poorly fitted or top-dose-only effect, or another doubt; inactive = no such curve, though single readings can be large; an effect the other way counts as inactive or inconclusive. Unless noted, % is scaled to controls: 0 for no effect and ±100 for the full control effect; potency is read from the fitted curve at half-maximal effect.

SMILES	Tau fluor cs	Tau ThT inhib	JMJD2E inh	TexasRed fluor	Tau FP inhib	TRb-SRC2 inh
O=C(c1ccc(F)cc1)N1CCN(c2ccc(N3CCOCC3)nn2)CC1	-9%	/	?	-1%	-6%	8%
O=C(NC(=S)NNC(=O)c1cc2ccccc2cc1O)c1ccco1	-29%	13µM*	18µM*	-10%	12%	-1%
CC(=O)C1=C(O)C=C2Oc3c(C(C)=O)c(O)c(C)c(O)c3[C@]2(C)C1=O	-21%	-12%	1%	1%	-3%	4%
O=C(CN1C(=O)C2(SCC(=O)N2c2ccc(F)c(F)c2)c2ccccc21)NCCc1ccccc1 (stereo unspecified)	-10%	12%	/	2%	-2%	5%
O=C(O)c1cc([N+](=O)[O-])ccc1NCCCc1ccccc1	-8%	3.5µM*	2%	-5%	2%	11%
Cc1ccc(S(=O)(=O)/C=C2\NC(=O)CS2)cc1	8%	1%	4%	2%	6%	-3%
COc1cc2c(cc1NC(=O)Nc1cccc(C)c1)oc1ccccc12	7.9µM*[quencher]	?	?	-4%	-1%	-3%
Cc1cccc(-n2c(Cc3cc(=O)[nH]c(=O)[nH]3)nnc2SCC(=O)NCC2CCCO2)c1 (stereo unspecified)	-5%	-3%	6%	0%	-14%	2%
CCOC(=O)c1nc(Nc2ccc(N3CCC(C)CC3)cc2)c2ccccc2n1	11µM*[quencher]	?	-6%	-1%	13%	8%
Cc1ccc(Cl)cc1NC(=O)COC(=O)c1ccc(COc2ccc3c(C)cc(=O)oc3c2)cc1	-5%	?	?	0%	-1%	4%
CC(C)(C)OC(=O)[C@H](Cc1ccccc1)NC(=O)c1nc[nH]c1C(=O)N[C@@H](Cc1ccccc1)C(=O)OC(C)(C)C	-19%	-6%	-6%	1%	?	6%
O=C(CC1SC(=O)NC1=O)Oc1ccc(/C=N/NC(=O)c2ccccc2O)cc1 (stereo unspecified)	-13%	-11%	?	-3%	-10%	-7%
Cc1cccc(OCC(=O)N/N=C/c2ccccc2C(=O)O)c1	3%	11%	-11%	-2%	1%	7%
CN(C)S(=O)(=O)c1cccc(NC(=O)COC(=O)c2cc(-c3cccc(Br)c3)nc3ccccc23)c1	?	9%	?	0%	13µM*	5%
CCCCN(C)CC(O)Cn1cc(/C=C/C(=O)c2ccc(C)cc2)c2ccccc21 (stereo unspecified)	?	14µM*	/	-4%	-4%	2%
Cc1ccc(-c2nc3cccnc3s2)cc1NC(=O)Cc1ccccc1	-12%	-12%	/	100µM*[quencher]	-4%	-21%
Cc1cc2nc3c(=O)[nH]c(=O)[nH]c3nc2c([N+](=O)[O-])c1N	?	14µM*	?	-4%	?	5%
CCOc1ccc(NC(=O)c2ccccc2NC(=O)CN2CCN(C(C)=O)CC2)cc1	0%	-6%	16%	-3%	4%	-12%
Cc1nc2ccc(S(=O)(=O)NCC(=O)N(C)Cc3ccccc3)cc2s1	1%	-5%	1%	-2%	1%	-9%
COc1ccc(C(=O)Nc2ccc(N3CCOCC3)c(C(F)(F)F)c2)cc1OC	?	?	/	11µM*[quencher]	7%	-6%
CN1C(=O)/C(=C\C=C2/CCCN2C)N(C)C1=S	-14%	?	-28%	1%	?	-6%
O=c1cc(N2CCOCC2)oc2c1ccc1ccccc12	/	/	/	-2%	/	2%
N#C/C(=C/c1ccco1)C(N)=S	?	28µM*	?	?	?	?
O=C1/C(=C/c2cccs2)SC(=S)N1c1cccc(O)c1	20µM*[quencher]	20µM*	-3%	-6%	-11%	-4%
Cc1ccc(C(=O)NC(=S)Nc2cccc3nsnc23)cc1	-22%	13µM*	22%	2%	?	-1%
SMILES	Tau fluor cs	Tau ThT inhib	JMJD2E inh	TexasRed fluor	Tau FP inhib	TRb-SRC2 inh
Cc1ccc(NS(=O)(=O)c2ccc3c(c2)NC(=O)C(C)C(=O)N3)cc1F (stereo unspecified)	-3%	2%	/	-1%	0%	-1%
CCCCOP(=O)(c1ccc(N(C)C)cc1)C(O)c1ccncc1 (stereo unspecified)	5%	-2%	22µM*	-3%	-4%	-13%
Nc1nnc(CC(=O)N/N=C\c2cc([N+](=O)[O-])ccc2O)s1	-13%	?	14µM*	-9%	-4%	-5%
O=C(Nc1ccc(N2CCOCC2)cc1)c1ccncc1	-8%	?	4%	-3%	2%	-9%
COc1ccc(OC)c(C(=O)c2c(C)oc3cc([N+](=O)[O-])c(O)c([N+](=O)[O-])c23)c1	-25%	13µM*	-12%	-4%	-6%	-6%
CCOc1cc(N2CCOCC2)c(OCC)cc1NC(=O)c1ccc2ccccc2n1	?	25µM*	-17%	-8%	12%	-6%
O=C(Nc1ccc(Cl)cc1)Nc1ccc(N2CCCC2)c(S(=O)(=O)Nc2ccccc2Cl)c1	2.8µM*[quencher]	-8%	?	1%	?	5%
O=C(NCCCN1CCC(Cc2ccccc2)CC1)C1CCN(S(=O)(=O)N2CCC3(CC2)OCCO3)CC1	-6%	-10%	1%	-5%	2%	2%
Cc1ccc2nc(SCC(=O)Nc3ccc(F)c([N+](=O)[O-])c3)[nH]c2c1	28µM*[quencher]	?	1%	-1%	-9%	1%
O=C1N=C(N2CCOCC2)S/C1=C\c1ccccc1OS(=O)(=O)c1ccccc1	-1%	2%	5%	-5%	6%	-2%
COc1ccc(C(=O)Nc2ccc(S(=O)(=O)Nc3onc(C)c3C)cc2)c(OC)c1	-10%	-14%	2%	-3%	-8%	-1%
N=C1/C(=C\c2ccc(SCc3ccccc3)o2)C(=O)N=C2SC(CC(=O)N3CCOCC3)=NN12	-11%	14µM*	?	-12%	7%	20%
O=C1NC(=O)/C(=C\c2ccc(O)cc2O)S1	-28%	?	16µM*	-16%	-6%	2%
Cc1cc(C)n2cnnc2n1	-10%	-7%	?	0%	5%	2%
COc1ccc(NCc2cc3cc4c(cc3n(CC(=O)Nc3ccc(F)cc3)c2=O)OCCO4)cc1	11µM*[quencher]	-7%	/	0%	?	-6%
Nc1c(C(=O)NCc2cccs2)nnn1CC(=O)Nc1cccc(F)c1	-6%	-4%	/	-1%	-13%	0%
O=C(Nc1cccc(C(F)(F)F)c1)c1cccc(C(=O)Nc2cccc(C(F)(F)F)c2)c1	-13%	12%	/	-9%	?	-2%
CCN(CC)CCCN1C=C2C(=O)C(C)(OC(=O)CCc3ccccc3)C(=O)C=C2C=C1c1ccc(C#N)cc1 (stereo unspecified)	?	13µM*!	?	-5%[11.2 µM]	?	0%[11.2 µM]

High-throughput results (PubChem BioAssay)
